# Values joined by “and” are separate entries in the source; they are usually repeats but may differ in a detail not shown here. Equal entries are not always repeated. In all, about 5,300 compounds were measured (“PER2::LUC luminescence relative to vehicle control”: median about 0.96, highest 2% from about 1.3 on). Only a selection was taken, and the highest values are over-represented in it overall.
# Test system: mPer2Luc MEF
# Assay: PER2::LUC luminescence relative to vehicle control (fold of vehicle); higher = higher PER2::LUC reporter signal
# Details: 10 µM
# Procedure, shortened: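 Mouse embryonic fibroblasts carrying the mPer2Luc reporter were seeded at ~3000 cells per well in 384-well plates, 48 h before compounds from commercial libraries were added at 10 μM. Cells were grown in DMEM with 10% FBS at 37 °C and 5% CO2. Luminescence was read with the ONE-Glo luciferase assay system 24 h and 30 h after treatment, followed by an alamarBlue viability assay. The value is PER2::LUC luminescence as fold of vehicle control.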
SMILES,PER2::LUC luminescence (time after treatment 24 h),PER2::LUC luminescence (time after treatment 30 h)
O=C1NC(=O)/C(=C\c2ccc3nccnc3c2)S1,1.2,1.23
Cn1cc(-c2ccc3nnc(Sc4ccc5nn(C)cc5c4)n3n2)cn1,0.782,0.785
Cc1cccn2c(=O)c(C=C(C#N)c3nc4ccccc4s3)c(Oc3ccc(F)cc3)nc12,0.941,0.942
O=c1c(-c2ccc(O)cc2)coc2cc(O[C@@H]3O[C@H](CO)[C@@H](O)[C@H](O)[C@H]3O)ccc12,1.25,1.39
N=C(N)NC(=O)c1nc(Cl)c(N)nc1N,1.32,1.12
CC(C)(C)OC(=O)N1CCC(OCc2nc(-c3ccncc3)no2)CC1,0.986,0.843
O[C@@](Cc1ncc(CC2(C(F)(F)F)CC2)[nH]1)(c1ccc(-n2cccn2)cc1)C(F)(F)F,0.966,0.921
Nc1nc(=O)c2c([nH]1)NCC(CNc1ccc(C(=O)N[C@@H](CCC(=O)O)C(=O)O)cc1)=N2,1.06,0.985
CC1NC(=O)NC1=O (stereo unspecified),0.946,0.877
Cc1cc2sc(NC(=O)Cc3ccccc3)nc2cc1Cl,1.02,1.38
COc1ccccc1-c1nc(-c2ccccn2)no1,0.948,0.943
CC/C(=C(\c1ccccc1)c1ccc(OCCN(C)C)cc1)c1ccccc1,0.718 and 0.679,0.784 and 0.742
CCCCOC(=O)OCCCC,1,1.02
COc1ccc2cc1Oc1ccc(cc1)C[C@H]1c3cc(c(OC)cc3CCN1C)Oc1c(OC)c(OC)c(OC)c3c1[C@H](C2)N(C)CC3,0.81,0.85
O=c1ccc2cc(O)c(O)cc2o1,0.867,0.732
CC(C)(C)c1ccc(/C=C/C(=O)Nc2ccc3c(c2)OCCO3)cc1,0.942,1.11
CC1=C(/C=C/C(C)=C/C=C/C(C)=C/C=C/C=C(C)/C=C/C=C(C)/C=C/C2=C(C)C(=O)CCC2(C)C)C(C)(C)CCC1=O,0.908,0.963
CO[C@H]1[C@H](OC(=O)c2ccc(C)[nH]2)[C@H](O)[C@@H](Oc2ccc3c(O)c(NC(=O)c4c[nH]c(C(=O)Nc5c(O)c6ccc(O[C@H]7OC(C)(C)[C@@H](OC)[C@H](OC(=O)c8ccc(C)[nH]8)[C@@H]7O)c(C)c6oc5=O)c4C)c(=O)oc3c2C)OC1(C)C,1.1,1.13
O=c1cc(-c2ccc(O)c(O)c2)oc2cc(O)cc(O)c12,1.01,1.1
Cn1c2ncnc-2c(O)n(C)c1=O,1.14,1.18
Cc1occc1C(=O)n1ccnc1,0.986,0.971
CC(C)c1noc(C2CCN(c3ncnc(Nc4ccc(S(C)(=O)=O)cc4F)c3[N+](=O)[O-])CC2)n1,0.972,0.789

SMILES,PER2::LUC luminescence (time after treatment 24 h),PER2::LUC luminescence (time after treatment 30 h)
O=C(NCC1(c2nc(-c3ccccc3)cs2)CCOCC1)c1cccc(-c2noc(C(F)(F)F)n2)c1,0.923,0.884
CC1(C)C2CCC1(C(=O)O)C(=O)C2 (stereo unspecified),0.998,0.954
COc1cc(-c2ccc(=O)[nH]n2)ccc1OC(F)F,0.97,0.924
COc1ccc2cc(CCC(C)=O)ccc2c1,1.75,1.7
Cc1c2c(c(O)c3c(O)cccc13)C(=O)O[C@@H]2[C@@H]1[C@H](O)C(=O)C(C(N)=O)=C(O)[C@H]1N(C)C [Alpha-APO-OXYTETRACYCLINE],0.979,0.958
C[C@@H]1CCNC(=O)c2cc3ccc(C(=O)Nc4nc5ccccc5n4CCCN(C)C)cc3n21,0.548,0.586
NC(=O)c1ncn([C@@H]2O[C@H](CO)[C@@H](O)[C@H]2O)c1N,1.32 and 0.733,1.18 and 0.988
Nc1ccc(S(=O)(=O)NCCc2ccccc2)cc1,1.03,1
CC1CCC(C(C)C)C(O)C1 (racemic),1.02,1.25
Cc1cc2c(cc1Cl)N(C(=O)Nc1ccc(Oc3cccnc3C)nc1)CC2,0.924,1.03
OC[C@H]1O[C@H](O[C@H]2C(O)[C@@H](O)[C@@H](OC[C@H]3O[C@@H]4O[C@H]5[C@H](O)[C@@H](O)[C@@H](O[C@H]6[C@H](O)[C@@H](O)[C@@H](O[C@H]7[C@H](O)[C@@H](O)[C@@H](O[C@H]8[C@H](O)[C@@H](O)[C@@H](O[C@H]9[C@H](O)[C@@H](O)[C@@H](O[C@H]%10[C@H](O)[C@@H](O)[C@@H](O[C@H]3[C@H](O)[C@H]4O)O[C@@H]%10CO)O[C@@H]9CO)O[C@@H]8CO)O[C@@H]7CO)O[C@@H]6CO)O[C@@H]5CO)O[C@@H]2CO)[C@H](O)[C@@H](O)[C@@H]1O (stereo partly specified),1.08,1.06
COc1ccc(-c2cc(=O)c3c(O)c(OC)c(OC)c(OC)c3o2)cc1,1.03,1.16
COc1ccc2c(=O)c(CC(=O)O)coc2c1,0.908,0.978
O=C(Nc1ccc(OC(F)(F)F)cc1)c1sccc1NCc1ccnc2ccccc12,1.76,1.99
O=c1c(O)c(-c2ccccc2)oc2ccccc12,1.08,1.05
CCCCN(CCCC)C(=O)CN1C[C@H](c2ccc3c(c2)OCO3)[C@@H](C(=O)O)[C@@H]1c1ccc(OC)cc1,2.23,2.08
C/C1=C2N=C(/C=C3N=C(/C(C)=C4\[N-]C(C(CC(N)=O)C4(C)CCC(=O)NCC(C)OP(=O)([O-])OC4C(CO)OC(n5cnc6cc(C)c(C)cc65)C4O)C4(C)N=C1C(CCC(N)=O)C4(C)CC(N)=O)C(CCC(N)=O)C\3(C)C)C(CCC(N)=O)C/2(C)CC(N)=O.[CH3-].[Co+3] (stereo unspecified),1.07,1.03
CCCCN(CCCC)CCCOC(=O)c1ccc(N)cc1,0.966,0.832
CCCCCCCCCCCCCCCCCC(=O)OC(CC(=O)O)C[N+](C)(C)C (racemic),0.909,0.786
O=c1cnn([C@@H]2O[C@H](CO)[C@@H](O)[C@H]2O)c(=O)[nH]1,1.41,1.5
COc1cc2c(cc1OC)[C@H]1[C@@H](C)c3ccc(OC)c(OC)c3CN1CC2,0.954,0.973

# Source: the supplement of paper PMC9334596
